Measurements from PubChem BioAssay (Tox21).
Records with an inconclusive call do not appear. Active and inactive are the calls of the source. Unless noted, calls follow the shape of the full dose curve.

Assays:
[1] = target: Peroxisome proliferator-activated receptor delta (Homo sapiens) (UniProt Q03181); test: qHTS assay to identify small molecule agonists of the peroxisome proliferator-activated receptor delta (PPARd) signaling pathway (AID 743212)
Outline: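 GeneBLAzer UAS-bla HEK293H cells carrying a PPARδ construct were exposed to compounds at 37 °C. Beta-lactamase activity was read by FRET fluorescence after 2 h at room temperature with LiveBLAzer B/G substrate.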

[2] = qHTS assay to identify small molecule antagonists of the peroxisome proliferator-activated receptor delta (PPARd) signaling pathway - cell viability counter screen (AID 743213; active = well fitted curve in the direction sought with a large enough effect in the repeat runs; an effect the other way counts as inactive or inconclusive; also: nearly all actives have a fitted effect of over 50% in size)
Outline: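 Same-well viability: cells pre-incubated 5 h, dosed with compound plus 300 nM L165041, kept 17 h at 37 C, FRET substrate 2 h RT, then CellTiter-Glo 30 min RT and luminescence.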

[3] = target: Peroxisome proliferator-activated receptor delta (Homo sapiens) (UniProt Q03181); test: qHTS assay to identify small molecule antagonists of the peroxisome proliferator-activated receptor delta (PPARd) signaling pathway (AID 743215; active = well fitted inhibition curve with a large enough effect in the signal ratio in the repeat runs, not every such curve was filed as active; the % refers to the signal ratio;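 also: cells stimulated with agonist L165041 at 300 nM final during compound exposure; series mostly up to about 62 µM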)
Outline: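 HEK293H UAS-bla, PPARd; agonist L165041 300 nM final with cpd in DMSO; 37 C 17 h; FRET substrate, RT 2 h; fluorescence intensity.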

[4] = target: Bile acid receptor (Homo sapiens) (UniProt Q96RI1); test: qHTS assay to identify small molecule antagonists of the farnesoid-X-receptor (FXR) signaling pathway (AID 743217; active = well fitted inhibition curve with a large enough effect in the signal ratio in the repeat runs, not every such curve was filed as active; the % refers to the signal ratio)
Chain of Bile acid receptor (Homo sapiens) (Q96RI1 whole entry, looked up): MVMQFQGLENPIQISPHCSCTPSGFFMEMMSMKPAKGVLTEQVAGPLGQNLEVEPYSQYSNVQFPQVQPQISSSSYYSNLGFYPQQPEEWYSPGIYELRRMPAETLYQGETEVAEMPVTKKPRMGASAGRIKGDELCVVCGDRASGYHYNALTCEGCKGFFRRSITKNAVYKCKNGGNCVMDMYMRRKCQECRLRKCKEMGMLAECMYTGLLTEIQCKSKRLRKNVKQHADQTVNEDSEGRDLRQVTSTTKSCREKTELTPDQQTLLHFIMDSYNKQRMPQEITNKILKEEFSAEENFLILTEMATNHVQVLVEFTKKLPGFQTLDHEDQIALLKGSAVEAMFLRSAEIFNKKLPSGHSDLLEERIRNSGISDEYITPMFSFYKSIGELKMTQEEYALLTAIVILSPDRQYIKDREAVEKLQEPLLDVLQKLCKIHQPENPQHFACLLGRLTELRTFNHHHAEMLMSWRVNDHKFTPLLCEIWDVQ
Outline: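 GeneBLAzer FXR-UAS-bla HEK 293T, CDCA-stimulated (50 uM final). Compound treatment 16 h, 37 °C. Detection: beta-lactamase cleavage of B/G FRET substrate, fluorescence.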

[5] = qHTS assay to identify small molecule agonists of the farnesoid-X-receptor (FXR) signaling pathway - cell viability counter screen (AID 743218; active = well fitted curve in the direction sought with a large enough effect in the repeat runs; an effect the other way counts as inactive or inconclusive; also: nearly all actives have a fitted effect of over 45% in size)
Outline: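 Parallel cytotoxicity test: compound-treated (16 h, 37 C) HEK 293T FXR-bla reporter cells were lysed with CellTiter-Glo and luminescence recorded.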

[6] = target: Bile acid receptor (Homo sapiens) (UniProt Q96RI1); test: qHTS assay to identify small molecule agonists of the farnesoid-X-receptor (FXR) signaling pathway (AID 743220; active = well fitted activation curve with a large enough effect in the signal ratio in the repeat runs, not every such curve was filed as active; the % refers to the signal ratio)
Outline: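 Beta-lactamase reporter under UAS control in GeneBLAzer FXR HEK 293T cells (5000/well) measured with LiveBLAzer FRET substrate after 2 h at room temperature. Compound exposure lasted 16 h at 37C.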

[7] = qHTS assay to identify small molecule antagonists of the farnesoid-X-receptor (FXR) signaling pathway - cell viability counter screen (AID 743221; active = well fitted cell-killing curve with a large enough effect in the repeat runs, not every such curve was filed as active; also: nearly all actives have a fitted effect of over 50% in size)
Outline: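 Cytotoxicity counter screen run in the FXR-bla reporter wells: HEK 293T cells exposed to compound with 50 uM (final) chenodeoxycholic acid for 16 h, 37 C, then viability measured by CellTiter-Glo luminescence after 30 min, room temperature.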

[8] = target: Vitamin D3 receptor (Homo sapiens) (UniProt P11473); test: qHTS assay to identify small molecule agonists of the vitamin D receptor (VDR) signaling pathway (AID 743222)
Chain of Vitamin D3 receptor (Homo sapiens) (P11473 whole entry, looked up): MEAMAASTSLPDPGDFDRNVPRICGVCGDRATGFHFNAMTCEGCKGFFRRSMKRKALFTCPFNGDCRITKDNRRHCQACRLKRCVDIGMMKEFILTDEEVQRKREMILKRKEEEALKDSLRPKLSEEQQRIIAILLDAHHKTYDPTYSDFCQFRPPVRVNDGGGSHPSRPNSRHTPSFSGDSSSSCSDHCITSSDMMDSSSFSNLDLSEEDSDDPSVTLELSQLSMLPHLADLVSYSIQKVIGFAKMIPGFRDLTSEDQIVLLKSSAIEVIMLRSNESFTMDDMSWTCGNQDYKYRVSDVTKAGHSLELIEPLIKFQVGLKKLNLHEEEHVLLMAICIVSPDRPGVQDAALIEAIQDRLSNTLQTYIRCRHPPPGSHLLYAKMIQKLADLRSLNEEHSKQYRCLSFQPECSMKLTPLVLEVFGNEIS
Outline: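 In VDR-bla cells, compound-induced beta-lactamase expression is quantified by FRET substrate fluorescence. Treatment lasts 16 h at 37C; substrate develops 2 h at room temperature.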

[9] = target: Vitamin D3 receptor (Homo sapiens) (UniProt P11473); test: qHTS assay to identify small molecule antagonists of the vitamin D receptor (VDR) signaling pathway (AID 743223; active = well fitted inhibition curve with a large enough effect in the signal ratio in the repeat runs, not every such curve was filed as active; the % refers to the signal ratio)
Outline: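 Antagonist mode: compound added to VDR-bla cells alongside agonist 1alpha,25-dihydroxyvitamin D3 (3 nM final), incubation 16 h at 37C. Read-out is LiveBLAzer FRET fluorescence, 2 h at room temperature.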

[10] = qHTS assay to identify small molecule agonists of the vitamin D receptor (VDR) signaling pathway - cell viability counter screen (AID 743224; active = well fitted curve in the direction sought with a large enough effect in the repeat runs; an effect the other way counts as inactive or inconclusive; also: series mostly up to about 63 µM; nearly all actives have a fitted effect of over 50% in size)
Outline: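 Plated VDR-bla cells (4 h, 37C) received compound, incubated 16 h, then LiveBLAzer substrate 2 h RT; CellTiter-Glo added afterwards, luminescence read at 30 min.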

[11] = qHTS assay to identify small molecule antagonists of the vitamin D receptor (VDR) signaling pathway - cell viability counter screen (AID 743225; active = well fitted curve in the direction sought with a large enough effect in the repeat runs; an effect the other way counts as inactive or inconclusive; also: nearly all actives have a fitted effect of over 50% in size)
Outline: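 Cytotoxicity counter screen read by CellTiter-Glo luminescence (30 min, room temperature) in the same wells as the VDR-bla antagonist readout. HEK 293T VDR-UAS-bla cells had 16 h at 37C with compound and 3 nM (final) 1-alpha,25-dihydroxyvitamin D3, then 2 h with FRET substrate.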

[12] = qHTS assay to identify small molecule agonists of the NFkB signaling pathway (AID 1159509; active = well fitted curve in the direction sought with a large enough effect in the signal ratio in the repeat runs, not every such curve was filed as active; the % refers to the signal ratio; also: series mostly up to about 61 µM)
Outline: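 NFkB-bla ME-180 cells carry a beta-lactamase reporter under an NF-kB response element. They were plated overnight, then exposed to compounds for 5 h at 37 C. Read-out is LiveBLAzer FRET after 1.5 hr at room temperature (405 nm excitation; 460/530 nm emission).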

[13] = qHTS assay to identify small molecule agonists of the NFkB signaling pathway - cell viability counter screen (AID 1159515); also: series mostly up to about 61 µM; nearly all actives have a fitted effect of over 55% in size
Outline: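 Using the same wells as the NFkB reporter read, ME-180 NFkB-bla cells given compounds for 5 hr were assessed for viability via CellTiter-Glo, with luminescence taken after a 30 min room-temperature incubation.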

[14] = qHTS assay to identify small molecule agonists of the endoplasmic reticulum stress response signaling pathway (AID 1159516; active = well fitted activation curve with a large enough effect in the signal ratio in the repeat runs, not every such curve was filed as active; the % refers to the signal ratio)
Outline: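 An ESRE-bla HeLa cell assay: compounds were pin-transferred from DMSO onto overnight-plated cells and left 5 hr at 37 C. Substrate was then loaded for 2 hr at room temperature before reading fluorescence at 460 nm and 530 nm.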

[15] = qHTS assay to identify small molecule antagonists of the retinoid-related orphan receptor gamma (ROR-gamma) signaling pathway - cell viability counter screen (AID 1159520; active = well fitted curve in the direction sought with a large enough effect in the repeat runs; an effect the other way counts as inactive or inconclusive; also: nearly all actives have a fitted effect of over 50% in size)
Outline: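 Tet-on ROR gamma CHO cells were given compounds for 2 hr, then doxycycline hyclate at 1 uM final, and incubated 16 hr at 37 C. Viability was measured as ATP content by CellTiter-Glo luminescence.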

[16] = qHTS assay to identify small molecule agonists of the AP-1 signaling pathway - cell viability counter screen (AID 1159525); also: nearly all actives have a fitted effect of over 55% in size
Outline: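 AP-1-bla ME-180 cells in Opti-MEM with 0.5% dialyzed FBS, compound exposure 5 h at 37 C in 15-point titration. Viability read in the same wells as ATP content by CellTiter-Glo luminescence, normalised to tetra-n-octylammonium bromide and DMSO controls.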

[17] = target: Retinoic acid receptor RXR-alpha (Homo sapiens) (UniProt P19793); test: qHTS assay to identify small molecule agonists of the RXR signaling pathway (AID 1159527); also: nearly all actives have a fitted effect of over 35% in size
Chain of Retinoic acid receptor RXR-alpha (Homo sapiens) (P19793 whole entry, looked up): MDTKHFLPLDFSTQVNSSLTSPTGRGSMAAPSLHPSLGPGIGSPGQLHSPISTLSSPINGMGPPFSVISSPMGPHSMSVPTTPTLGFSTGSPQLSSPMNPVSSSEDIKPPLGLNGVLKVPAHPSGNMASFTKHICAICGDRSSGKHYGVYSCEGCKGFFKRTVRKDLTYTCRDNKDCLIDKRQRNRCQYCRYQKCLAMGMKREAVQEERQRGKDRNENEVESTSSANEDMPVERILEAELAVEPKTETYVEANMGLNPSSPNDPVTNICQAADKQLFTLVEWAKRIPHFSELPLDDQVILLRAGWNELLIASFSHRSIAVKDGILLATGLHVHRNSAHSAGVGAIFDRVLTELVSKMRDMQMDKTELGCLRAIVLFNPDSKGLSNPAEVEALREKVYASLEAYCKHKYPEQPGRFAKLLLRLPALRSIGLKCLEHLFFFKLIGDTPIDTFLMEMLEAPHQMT
Outline: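 Agonist-mode beta-lactamase reporter assay: HEK 293T RXR-alpha-UAS-bla cells treated 16 hr at 37 C with compounds, 9-cis retinoic acid as positive control. LiveBLAzer FRET substrate, 405 nm excitation, 460/530 nm emission.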

[18] = target: Nuclear receptor ROR-gamma (Homo sapiens) (UniProt P51449); test: qHTS assay to identify small molecule antagonists of the retinoid-related orphan receptor gamma (ROR-gamma) signaling pathway (AID 1159521; active = well fitted curve in the direction sought with a large enough effect in the repeat runs; an effect the other way counts as inactive or inconclusive)
Outline: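 Antagonist read-out: drop in luminescence (ONE-Glo) from an RORE-LUC reporter in CHO cells with doxycycline-inducible ROR-gamma; 2 hr compound pretreatment, 1 uM doxycycline, 16 hr incubation at 37 C.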

[19] = qHTS assay to identify small molecule agonists of the AP-1 signaling pathway (AID 1159526)

Measured: Potency

Chain of Peroxisome proliferator-activated receptor delta (Homo sapiens) (Q03181 whole entry, looked up): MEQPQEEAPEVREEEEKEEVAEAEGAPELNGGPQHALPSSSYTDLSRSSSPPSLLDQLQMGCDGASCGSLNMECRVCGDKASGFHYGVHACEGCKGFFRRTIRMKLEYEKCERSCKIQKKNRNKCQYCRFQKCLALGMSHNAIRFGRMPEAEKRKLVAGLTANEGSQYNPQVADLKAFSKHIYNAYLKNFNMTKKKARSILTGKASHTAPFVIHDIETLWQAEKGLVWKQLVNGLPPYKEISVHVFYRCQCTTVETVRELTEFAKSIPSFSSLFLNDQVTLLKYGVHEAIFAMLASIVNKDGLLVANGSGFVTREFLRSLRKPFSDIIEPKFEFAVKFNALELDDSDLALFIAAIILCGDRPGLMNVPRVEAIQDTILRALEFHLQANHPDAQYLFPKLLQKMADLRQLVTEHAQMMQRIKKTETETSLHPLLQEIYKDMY

C[N+](C)(C)CCOC(N)=O
not listed: [18] | [19]
inactive: all other assays above

CCCCCCCCCCCCCCC[C@H](O)[C@@H](N)CO
not listed: [2] | [4] | [5] | [6] | [8] | [9] | [15]
inactive: all other assays above

CCCOC(=O)c1ccc(C(=O)OCCC)nc1
not listed: [3] | [4] | [6] | [8] | [9] | [15] | [17] | [18]
inactive: all other assays above

CC(=O)Nc1ccc(N)cc1
not listed: [5] | [9] | [17] | [18]
inactive: all other assays above

CC1=CC(=O)CC(C)(C)C1(O)/C=C/C(C)=C\C(=O)O (stereo not given)
not listed: [6] | [15]
inactive: all other assays above

Nc1ccc(C(=O)OCCCOC(=O)c2ccc(N)cc2)cc1
not listed: [1] | [3] | [6] | [8] | [17] | [18]
inactive: all other assays above

Cc1cc(O)c(C(C)C)cc1Cl
not listed: [6] | [19]
inactive: all other assays above

CC1=C(C=O)C(C)(C)CCC1
not listed: [9] | [18]
inactive: all other assays above

CC1CC(=O)NN=C1c1ccc(NCC(C)(C)NCC(O)COc2cc(Cl)ccc2C#N)cc1 (stereo not given)
not listed: [1] | [2] | [3] | [6] | [9] | [17] | [18] | [19]
inactive: all other assays above

CC1CC(O)CC(C)(C)C1 (stereo not given)
not listed: [1] | [5] | [6] | [9] | [15] | [17] | [18]
inactive: all other assays above

CCOC(=N)CC(=O)OCC
not listed: [4] | [6] | [8] | [9] | [17] | [18]
inactive: all other assays above
